Measurements: PubChem BioAssay
Where “and” joins values, the source holds several entries; their conditions need not be identical. Identical values can stand only once. Calls of active or inactive are those of the source. Unless noted, no stated cut-off is given here; in the data, active means inhibition above about 80%; inactive means the rest.

Tests used:
[1] = viability loss with induced miR-34 in A549 – imaging, A549 dox-inducible miR-34, nuclei and caspase counts, primary screen (AID 1347080;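 active means compounds whose cell count with miR-34 switched on is under 0.7 times the count with it off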); conditions: A549 miR-34 inducible, Hoechst nuclei count, 48 h
[2] = MELAS cybrid and Rieske KO viability enhancers – cell-based, MELAS cybrids, Rieske KO mouse fibroblasts, CellTiter-Glo, primary screen (AID 1508586;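 active means mean z-score across replicates of 1.96 or higher in either the MELAS or the Rieske mutant cell line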;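 further: z relative to plate mean and SD of compound and empty wells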); conditions: low glucose
[3] = growth inhibition, single agent or in combination, cell-based, chromothripsis tumors, cisplatin or BGB combos (AID 1671449); conditions: LFS_MB_P medulloblastoma cells;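 further: cells exposed for 96 hours; 0% = vehicle DMSO and 100% = killing by high DMSO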
[4] = growth inhibition, single agent and combos, cell-based, chromothripsis tumors, cisplatin or BGB combos (AID 1671450); conditions: HDN33 neuroblastoma cells, stronger effect = higher value;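 further: cells exposed to compound for four days; 0% = vehicle DMSO and 100% = cell killing by high DMSO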
[5] = growth inhibition, single agents and combos, ICB984, cell-based, cisplatin or BGB combos, synergistic combos for chromothripsis tumors (AID 1671451; call rule not given here;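 further: cells exposed for 96 hours before readout; 0% = vehicle DMSO and 100% = killing by high DMSO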); conditions: ICB984 medulloblastoma cells, drug combinations, stronger effect = higher value
[6] = growth inhibition, single agents and combos, LFS_MB_1R, cell-based, cisplatin or BGB combos, synergistic combos for chromothripsis tumors (AID 1671452); conditions: LFS_MB_1R medulloblastoma cells, stronger effect = higher value;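 further: cells exposed for 96 hours before readout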
[7] = growth inhibition, single agents and combos, HTB85, cell-based, BGB or cisplatin IC20 combos, synergistic combos for chromothripsis tumors (AID 1671453); conditions: HTB85 osteosarcoma cells, drug combinations, stronger effect = higher value;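 further: cells exposed for 96 hours before readout; 0% = vehicle DMSO and 100% = high DMSO killing control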
[8] = growth inhibition, single agents and combos, CRL2098, cell-based, BGB or cisplatin IC20 combos, synergistic combos for chromothripsis tumors (AID 1671454); conditions: CRL2098 osteosarcoma cells, drug combinations, stronger effect = higher value;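 further: cells exposed for 96 h before readout; 0% = vehicle DMSO and 100% = killing by high DMSO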
[9] = growth inhibition, single agents and combos, HD-MB03, cell-based, BGB or cisplatin IC20 combos, synergistic combos for chromothripsis tumors (AID 1671455; in the data active means inhibition above about 83%;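 further: 0% = vehicle DMSO and 100% = high DMSO as cytotoxic control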); conditions: HD-MB03 medulloblastoma cells, stronger effect = higher value
[10] = growth inhibition, single agents and combos, UWB1.289, cell-based, BGB or cisplatin combos, synergistic combos for chromothripsis tumors (AID 1671456); conditions: UWB1.289 ovarian carcinoma cells, stronger effect = higher value;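 further: cells exposed to compound for four days; 0% = vehicle DMSO and 100% = killing by high DMSO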
[11] = growth inhibition, single agents and combos, LFS_MB_2R, cell-based, cisplatin combos, synergistic combos for chromothripsis tumors (AID 1671457); conditions: LFS_MB_2R medulloblastoma cells, stronger effect = higher value;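 further: cells exposed to compound for four days before readout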
[12] = growth inhibition, MDA-MB-436, cell-based, BGB or cisplatin combos, synergistic combos for chromothripsis tumors (AID 1671458; call rule not given here;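 further: cells exposed for 96 hours; 0% = vehicle DMSO and 100% = killing by high DMSO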); conditions: MDA-MB-436 breast carcinoma growth inhibition, drug combinations, stronger effect = higher value
[13] = UWB1.289_BRCA1 ovarian cancer growth, cell-based, BGB or cisplatin combinations (AID 1671459); conditions: UWB1.289 BRCA1 ovarian carcinoma, drug combinations, stronger effect = higher value
[14] = drug combination toxicity in non-malignant astrocytes – cell-based, BGB or cisplatin IC20 combos, cytotoxicity control for chromothriptic childhood tumor combination screen (AID 1671460); conditions: Human astrocytes, viability inhibition, drug combinations, at 0.5 µM, stronger effect = higher value;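 further: cells exposed to compounds for 96 hours before viability readout; 0% = vehicle and 100% = killing control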
[15] = BT084 cell growth, single and combined drugs, ICGC_MB145, cisplatin and BGB IC40 combos (AID 1671461); conditions: BT084 medulloblastoma cells, drug combinations, stronger effect = higher value;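 further: cells exposed to drugs for 96 hours; 0% = vehicle DMSO and 100% = high DMSO full killing control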
[16] = RCMB18 cell growth, single agent and combined, cisplatin and BGB IC40 combos (AID 1671462); conditions: RCMB18 medulloblastoma cells, stronger effect = higher value;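 further: cells exposed to compound for four days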
[17] = CRL1545 cell growth, single agent and combined, cisplatin and BGB IC20 combos (AID 1671464); conditions: CRL1545 osteosarcoma cells, stronger effect = higher value;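 further: cells exposed to compound for 96 hours before readout; 0% = vehicle DMSO and 100% = high DMSO killing control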
[18] = compounds altering viability of human ES cells (AID 493140; call rule not given here;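 further: cells exposed to compounds for four days before counting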); conditions: human embryonic stem cell survival screen; stronger effect = higher value
[19] = P. berghei load reduction in hepatocytes – cell-based, HepG2, luciferase luminescence, HepG2 viability, primary screen (AID 624349; in the data active means parasite load remaining mostly below about 12%, no sharp cut-off; inactive means mostly above about 10%;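 further: 100% = mean of DMSO negative control wells on the same plate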); conditions: P. berghei liver stage in HepG2, luciferase luminescence, concentration not given here; parasite load remaining: stronger effect = lower value; viability: measured here: HepG2 viability without parasites
[20] = stronger effect = lower value, cell number ratio, induced over uninduced
[21] = measured here: relative caspase fold change +Dox/-Dox
[22] = measured here: total cells with miR-34 induction, stronger effect = lower value
[23] = measured here: total cells without miR-34 induction
[24] = MELAS cybrid survival, CellTiter-Glo 48 h, stronger effect = higher value
[25] = Rieske KO mouse fibroblast survival, CellTiter-Glo 72 h
[26] = measured here: combination with BGB IC40, at 0.05 µM
[27] = measured here: with BGB IC20 combination, at 0.5 µM
[28] = measured here: with cisplatin IC20 combination, at 0.5 µM
[29] = measured here: combination with cisplatin, at 0.5 µM
[30] = measured here: combination with cisplatin, at 5 µM

## CC1CN(c2c(F)c(N)c3c(=O)c(C(=O)O)cn(C4CC4)c3c2F)CC(C)N1 (configuration not stated)
[1]; [20]
  fold change: 0.949 (inactive)
[1]; [21]
  fold change: 1.47
[1]; [22]
  cell count: 8380
[1]; [23]
  cell count: 8840
[2]; [24]
  z-score: -0.385 (inactive)
[2]; [25]
  z-score: 0.474
[3]; at 0.5 µM, stronger effect = higher value
  inhibition: -8.35% (inactive)
[3]; measured here: combination with BGB IC20, at 0.005 µM
  inhibition: -4.46%
[3]; measured here: combination with BGB IC40, at 0.005 µM
  inhibition: -31.5%
[3]; [26]
  inhibition: -15.2%
[3]; measured here: combination with cisplatin, at 0.5 µM, stronger effect = higher value
  inhibition: -6.19%
[3]; measured here: combination with cisplatin, at 5 µM, stronger effect = higher value
  inhibition: -16.6%
[4]; BGB combo, at 5 µM
  inhibition: 12%
[4]; at 0.5 µM
  inhibition: -0.91% (inactive)
[4]; cisplatin combo, at 5 µM
  inhibition: -6.01%
[4]; [27]
  inhibition: 11.5%
[4]; [28]
  inhibition: -1.5%
[4]; single agent, at 5 µM
  inhibition: 6.32%
[5]; BGB IC20 combo, at 0.005 µM
  inhibition: -1.67%
[5]; BGB IC40 combo, at 0.005 µM
  inhibition: 11%
[5]; BGB IC40 combo, at 0.05 µM
  inhibition: -1.88%
[5]; at 0.5 µM
  inhibition: 7.87% (inactive)
[5]; cisplatin combo, at 0.05 µM
  inhibition: -1.88%
[5]; cisplatin combo, at 0.5 µM
  inhibition: 11.3%
[5]; cisplatin combo, at 5 µM
  inhibition: 13.8%
[5]; measured here: 5 uM single agent, at 5 µM
  inhibition: -29.6%
[6]; at 0.5 µM
  inhibition: -11.6% (inactive)
[6]; [26]
  inhibition: 17.7%
[6]; [29]
  inhibition: -11.6%
[6]; [30]
  inhibition: 6.53%
[7]; at 0.5 µM
  inhibition: -1.44% (inactive)
[7]; measured here: with BGB IC20, at 0.5 µM
  inhibition: -7.64%
[7]; measured here: with BGB IC20, at 5 µM
  inhibition: 3.84%
[7]; measured here: with cisplatin IC20, at 0.5 µM
  inhibition: -9.9%
[7]; measured here: with cisplatin IC20, at 5 µM
  inhibition: -0.774%
[7]; single agent, at 5 µM
  inhibition: 7.58%
[8]; at 0.5 µM
  inhibition: 10.8% (inactive)
[8]; measured here: combination with BGB at IC20, at 0.5 µM
  inhibition: -2.31%
[8]; measured here: combination with cisplatin at IC20, at 0.5 µM
  inhibition: 38.8%
[9]; at 0.5 µM
  inhibition: -2.01% (inactive)
[9]; measured here: combo with BGB at IC20, at 0.5 µM
  inhibition: -4.41%
[9]; measured here: combo with cisplatin at IC20, at 0.5 µM
  inhibition: 2.33%
[10]; at 0.5 µM
  inhibition: 8.04% (inactive)
[10]; measured here: inhibition with BGB combination, at 0.05 µM
  inhibition: 0.724%
[10]; measured here: inhibition with cisplatin combination, at 0.05 µM
  inhibition: -2.03%
[11]; at 0.5 µM
  inhibition: -6.3% (inactive)
[11]; [29]
  inhibition: -7.26%
[11]; [30]
  inhibition: 2.01%
[12]; at 0.5 µM
  inhibition: -9.1% (inactive)
[12]; measured here: BGB combination, at 0.5 µM
  inhibition: -2.77%
[12]; measured here: BGB combination, at 5 µM
  inhibition: -17.3%
[12]; measured here: cisplatin combination, at 0.5 µM
  inhibition: -22.6%
[12]; measured here: cisplatin combination, at 5 µM
  inhibition: -5.2%
[13]; BGB combination, concentration series, at 5 µM
  inhibition: 10.9%
[13]; at 0.5 µM
  inhibition: 7.45% (inactive)
[13]; cisplatin combination, concentration series, at 5 µM
  inhibition: 7.13%
[14]
  inhibition: -1.22% (inactive)
[14]; measured here: combo with BGB IC20
  inhibition: 2.7%
[14]; measured here: combo with cisplatin IC20
  inhibition: -10.7%
[15]; at 0.5 µM
  inhibition: -22.6% (inactive)
[15]; cisplatin combination, at 0.5 µM
  inhibition: -28.7%
[15]; cisplatin combination, at 5 µM
  inhibition: -70.7%
[15]; measured here: BGB IC40 combination 0.05 uM, at 0.05 µM
  inhibition: 2.3%
[15]; single agent, at 5 µM
  inhibition: -7.96%
[16]; at 0.5 µM
  inhibition: -6.55% (inactive)
[16]; cisplatin combo, at 5 µM
  inhibition: 2%
[16]; measured here: BGB IC40 combination, at 0.05 µM
  inhibition: 11.2%
[16]; [29]
  inhibition: -22.2%
[16]; single agent, at 5 µM
  inhibition: -18.8%
[17]; at 0.5 µM
  inhibition: -2.34% (inactive)
[17]; [27]
  inhibition: 14.7%
[17]; [28]
  inhibition: -10.9%
[17]; single agent, at 0.05 µM
  inhibition: 39.2%
[17]; single agent, at 5 µM
  inhibition: 26.7%

## CNCCC=C1c2ccccc2C=Cc2ccccc21
[18]
  survival: 0.833 (inactive)
[19]
  parasite load remaining: 45.3% (inactive) and 67.3% (inactive)
  viability: 45.5% and 71.9%
[1]; [20]
  fold change: 0.862 (inactive)
[1]; [21]
  fold change: 1.27
[1]; [22]
  cell count: 6810
[1]; [23]
  cell count: 7910
[2]; [24]
  z-score: 0.194 (inactive)
[2]; [25]
  z-score: 0.365

## C=CCOc1ccccc1OCC(O)CNC(C)C (configuration not stated)
[18]
  survival: 7.17 (inactive)
[19]
  parasite load remaining: 73.5% (inactive)
  viability: 76.9%
[1]; [20]
  fold change: 0.94 (inactive)
[1]; [21]
  fold change: 0.727
[1]; [22]
  cell count: 9530
[1]; [23]
  cell count: 10100
[2]; [24]
  z-score: 0.73 (inactive)
[2]; [25]
  z-score: 0.111
